Bioassay records from PubChem BioAssay.
rCAG binder: binders of r(CAG) RNA repeats, primary screen, biochemical, fluorescence. r(CAG) RNA repeat, TO-PRO-1 dye displacement fluorescence. inhibition, % at 3 µM. hit rate 1.3% among 370,000. AID 651821, 2012;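 active means inhibition above the plate cutoff, the mean of all test compounds on that plate plus 3 SD, cut at about 35% in these data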;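 further: 0% = DMSO alone and 100% = 100 µM mitoxantrone as full dye displacement; higher means more dye released from RNA so lower well fluorescence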
Rtt109 HAT inh: inhibitors of C. albicans Rtt109/Vps75 HAT, primary screen, biochemical, ThioGlo CoA-SH fluorescence, plate reader; purified Rtt109/Vps75, 4 h; inhibition, % at 34.9 µM; hit rate 0.16% among 330,000;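 active means inhibition of at least 50% in every replicate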
LANA-H2B inh: blockers of LANA interaction with H2A/H2B – biochemical, FP readout, HTS, primary screen; cell-free LANA-H2A/H2B peptide, fluorescence polarization; inhibition, % (test concentration not listed); hit rate 0.6% among 320,000; AID 2629, 2010; in the data active means inhibition mostly above about 10%, no sharp cut-off; inactive means mostly below about 6.7%
ALR H2O2 inh: inhibitors of human ALR sulfhydryl oxidase, primary screen, biochemical, H2O2 detection, HRP-luminol luminescence, single point | inhibition, % (concentration not given with the values) | purified ALR, DTT oxidation | FAD-linked sulfhydryl oxidase ALR (Homo sapiens), P55789 | hit rate 3.8% among 290,000;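 active means mean replicate inhibition above about 79%, with every replicate also reaching it, limit read from the data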
PRMT1 FP inh: PRMT1 methyltransferase inhibitors, primary screen, biochemical, fluorescence polarization; Protein arginine N-methyltransferase 1 (Homo sapiens), Q99873; recombinant PRMT1, activity-based probe fluorescence polarization; inhibition, % at 2.79 µM; hit rate 1.3% among 370,000; AID 652257, 2013;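 active means inhibition above about 21% made by adding two undisclosed values, limit read from the data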
ABHD5-PLIN5 inh: ABHD5-PLIN5 interaction inhibitors, primary screen, cell lysate, split luciferase complementation, luminescence | Perilipin-5 (Homo sapiens) + 1-acylglycerol-3-phosphate O-acyltransferase ABHD5 (Homo … | Split G. princeps luciferase complementation, 4 h | inhibition, % at 4 µM | hit rate 0.78% among 360,000 | AID 602281, 2012;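 active means inhibition above the mean inhibition across every tested compound plus 3 SD, cut at about 22% in these data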;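 further: 0% = DMSO only wells and the 100% control is not disclosed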
Target sequence (Q00G26 whole entry, looked up): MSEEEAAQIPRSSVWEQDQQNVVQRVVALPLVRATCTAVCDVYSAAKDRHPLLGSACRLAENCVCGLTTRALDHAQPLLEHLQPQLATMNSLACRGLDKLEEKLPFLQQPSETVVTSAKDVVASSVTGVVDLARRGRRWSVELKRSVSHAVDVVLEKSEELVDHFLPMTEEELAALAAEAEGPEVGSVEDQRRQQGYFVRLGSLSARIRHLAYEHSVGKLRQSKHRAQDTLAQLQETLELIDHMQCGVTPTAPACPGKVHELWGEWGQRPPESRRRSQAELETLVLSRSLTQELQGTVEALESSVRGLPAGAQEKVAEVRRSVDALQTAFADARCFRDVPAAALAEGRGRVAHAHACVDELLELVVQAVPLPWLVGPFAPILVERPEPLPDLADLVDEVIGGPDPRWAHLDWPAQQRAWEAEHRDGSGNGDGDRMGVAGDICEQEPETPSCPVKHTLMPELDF
Target sequence (Q8WTS1 whole entry, looked up): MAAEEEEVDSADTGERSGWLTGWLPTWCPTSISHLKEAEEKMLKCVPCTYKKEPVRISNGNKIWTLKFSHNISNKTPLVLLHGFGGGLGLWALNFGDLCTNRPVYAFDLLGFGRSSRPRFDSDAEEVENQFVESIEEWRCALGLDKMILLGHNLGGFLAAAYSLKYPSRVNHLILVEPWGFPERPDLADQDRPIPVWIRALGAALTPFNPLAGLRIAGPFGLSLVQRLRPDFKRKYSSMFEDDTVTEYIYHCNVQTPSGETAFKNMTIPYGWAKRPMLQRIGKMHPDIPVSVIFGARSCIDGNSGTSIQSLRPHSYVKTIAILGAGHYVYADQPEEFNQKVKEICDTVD
Numbers without * were called inactive; ? = inconclusive; . = no result shown; ! = a repeat was not active. This is a sample that favours compounds with a hit; in the whole collection about 5.9% have one here.

SMILES | rCAG binder | Rtt109 HAT inh | LANA-H2B inh | ALR H2O2 inh | PRMT1 FP inh | ABHD5-PLIN5 inh
Cc1ccc(NC(=O)N2CCC(NC(=O)C(C)(C)C)CC2)cc1 | -5 | 5 | -4 | -4 | 1 | 5
C/C(=N\Nc1nnc2c3ccccc3n(C)c2n1)c1ccc(C)o1 | 3 | 9 | -3 | 23 | 2 | -4
O=C(O)CCC(=O)NCCn1c(-c2ccccc2)csc1=Nc1ccccc1 | 9 | -4 | 2 | 92* | 4 | 4
Cc1cc(O)c(Oc2cc(C)cc(O)c2O)c(O)c1 | 14 | -7 | 4 | . | 38* | 5
Cc1ccc(NC(NC(=O)c2cccnc2)C(Cl)(Cl)Cl)cc1 (stereo not given) | -1 | -2 | -4 | 99* | -1 | -4
O=C(COc1ccc(F)cc1Br)N1CCN(S(=O)(=O)/C=C/c2ccccc2)CC1 | -4 | 3 | 87* | 0 | 0 | -5
CC(C)Oc1ccc2ccccc2c1CNC[C@H]1O[C@@H](n2ccc(N)nc2=O)[C@H](O)[C@@H]1O | 6 | . | . | . | 2 | 1
O=c1nccc(N/N=C/c2cccc(O)c2)[nH]1 | -1 | 6 | -1 | 52 | 3 | -7
CCOc1ccccc1Cn1c(=O)sc2ccccc21 | -4 | 16 | 37* | 34 | 0 | 4
O=C(COC(=O)c1ccccc1Nc1ccccc1)NCc1ccccc1 | -1 | 0 | -1 | 97* | 3 | 0
Cc1cc(Cl)ccc1N=C1N=C(N)c2ccccc21 | 0 | 4 | 1 | 16 | -2 | -7
C[C@H]1CCCN1c1cccc2c1S(=O)(=O)N1CC[C@H](C1)O2 | 2 | . | . | . | 2 | .
CCOC(=O)CSc1n[nH]c(NC(=O)c2cccc(C)c2)n1 | -1 | -8 | 0 | 97* | 0 | -2
COC(=O)N/N=C/c1c[nH]c2ccccc12 | 1 | -5 | -2 | 42 | -1 | 2
O=C(CSc1ncnc2[nH]ncc12)Nc1cccc(Oc2ccccc2)c1 | 10 | 19 | 2 | 98* | 4 | 8
Cc1cc(O)cc(=O)n1-c1cc(F)c(F)c(F)c1 | 1 | . | . | . | 3 | .
COc1ccccc1Nc1nc(-c2cccnc2)cs1 | -3 | 1 | -16 | 53 | -3 | 1
Cc1c(Cl)cccc1N(CC(=O)N1CCCCCC1)S(C)(=O)=O | -6 | -8 | -5 | 2 | -1 | 6
CCN1CCN(C(=O)/C=C/c2ccc(C(C)C)cc2)CC1 | -2 | 4 | 4 | 29 | 1 | 9
Cc1ccc[n+](-c2nc([O-])sc2/C=N/Nc2ccc([N+](=O)[O-])cc2)c1 | 0 | 1 | -2 | 92* | 2 | 0
O/N=C\c1ccc(-c2ccccc2)o1 | 2 | -4 | -2 | 78* | 0 | -5
C/C(CC(=O)Nc1ccc2ccccc2c1)=N\NC(=O)c1cnccn1 | 10 | -4 | 0 | . | 1 | 6
Cc1cc(C)c(C)c(S(=O)(=O)N2CCNC(=O)C2)c1C | 0 | . | . | . | 0 | 14
COc1cccc(NC(=O)N(C)C[C@H]2OCc3cn(nn3)CCCC(=O)N([C@H](C)CO)C[C@@H]2C)c1 | 3 | . | . | . | 2 | .
CCN(CC)c1ccc(S(=O)(=O)N2CCOCC2)cc1NC(=O)Cn1nc(C)c([N+](=O)[O-])c1C | 2 | 10 | 2 | . | -1 | 8
SMILES | rCAG binder | Rtt109 HAT inh | LANA-H2B inh | ALR H2O2 inh | PRMT1 FP inh | ABHD5-PLIN5 inh
O=C1Nc2cnc(Cl)nc2Nc2ccccc21 | 1 | . | . | . | -1 | -8
CS(=O)(=O)c1ccc(C(=O)Nc2cccc(-c3nc4ccccc4[nH]3)c2)cc1 | 14 | 3 | -8 | 99* | 5 | 0
COc1cc(/C=C2/SC(=O)NC2=O)ccc1Oc1ccc([N+](=O)[O-])cc1[N+](=O)[O-] | 22 | 3 | -5 | 97* | 0 | 0
CCCCNS(=O)(=O)c1ccc2nc(SCC(=O)Nc3sccc3C#N)[nH]c2c1 | 38* | 11 | -5 | -3 | 4 | -4
Cc1ccc(/C=C2\Oc3c(ccc(O)c3CN3CCN(CCO)CC3)C2=O)cc1 | -15 | . | 6 | 1 | 9 | 23*
CC(=O)N1CCN(c2ccc(N3CCN(C(C)=O)[C@H](C)C3)c(C)c2)[C@@H](C)C1 | 1 | . | . | . | -2 | .
O=c1[nH]c2cc([N+](=O)[O-])ccc2c2cc(Br)ccc12 | 21 | . | . | . | 0 | -5
COc1cc(CN2CCC(n3nccc3NC(=O)c3ccc4c(c3)OCO4)CC2)ccc1O | 0 | 7 | 47* | -39 | -1 | 1
Cc1cccc(C)c1NC(=O)C1(C)CN(S(C)(=O)=O)CC(=O)N1CCc1ccc(O)cc1 (stereo not given) | 3 | . | . | . | 4 | 4
CCCCNC(=O)C1c2ccccc2OCC(=O)N1Cc1ccc2c(c1)OCO2 (stereo not given) | 2 | . | . | . | 0 | -7
CC(C)(C)c1ccc(C(=O)NNC(=S)NC(=O)c2cccnc2)cc1 | 11 | 1 | 2 | ? | -1 | -10
N#Cc1ccsc1NC(=O)CN1CCN(c2ccccc2O)CC1 | 7 | -1 | -1 | 99* | 0 | 3
O=C(Cn1nc(-c2ccccc2)ccc1=O)NCCc1ccccc1F | 2 | . | . | . | -5 | .
CCN(CC)CCC(c1ccc(N(C)C)cc1)c1c(OC)cc(OC)c2ccc(=O)oc12 (stereo not given) | 3 | -1 | -10 | 99* | -2 | 1
Cc1cc(C)n2nc(SCC(=O)N3CCN(c4ccccc4)CC3)nc2n1 | -1 | -4 | -8 | 98* | -2 | 4
Cc1ccc(NC2CCCN(C(=O)C3CCCCC3)C2)cc1C (stereo not given) | -7 | 14 | 4 | 99* | -1 | 14
CCCN(CC(=O)Nc1ccccc1C)C(=O)C1CCN(S(=O)(=O)c2ccc(C)c(C)c2)CC1 | 1 | . | . | . | 1 | 0
COc1cc(CNc2ccc(N3CCN(C(C)=O)CC3)cc2)ccc1OCc1ccc(F)cc1 | 3 | 9 | -5 | 99* | 7 | -2
COC(=O)c1ccc(C2Nc3ccccc3NC3=C2C(=O)CC(C)(C)C3)cc1 (stereo not given) | -6 | 2 | 3 | 97* | 2 | 0
CCN(c1ccc(OC)cc1)S(=O)(=O)c1nnc(NC(=O)CC(C)C)s1 | 13 | 3 | -4 | -5 | -2 | -12
COc1ccc(OC)c(NC(=O)CC2(CC(=O)O)CCCC2)c1 | 2 | -7 | 19* | . | 7 | -1
Cc1cc(C)c(S(=O)(=O)Nc2ccc(O)cc2)cc1C | . | 5 | -2 | 99* | . | -3
CCNc1ccc(S(=O)(=O)N(C)C)cc1NCC(=O)Nc1ccccc1Cl | -1 | 6 | 4 | 99* | -2 | 0
